# Measured values published in ChEMBL document CHEMBL3988442, “University of Dundee, Small-Polar-MMV Screening Library” (2021).
# About 900 (1.7%) of roughly 53,000 compounds showed an effect of 50% or more. Only a selection was taken, and strong results are over-represented in it overall.
# Test system: Mycobacterium tuberculosis
# Test: Cornell - Phenotypic assay to identify agents that inhibit growth of Mycobacterium tuberculosis
# Assay type: functional
# Design: scale not given: direction of the effect not stated beside the values
# Conditions: 10 mM as filed; unlikely as a test dose
row,SMILES,Percent Effect [%]
1,CCN(CC)S(=O)(=O)N1CCCC1c1nnc2n1CCN(C)CC2 (stereo unspecified),42.64
2,CCCc1nc(N2CCN(CC)CC2)c2c(n1)c(C)nn2CC,19.74
3,CCCc1cc(=O)[nH]c(-c2cccc(CN3CCCCCC3)c2)n1,11.6
4,CN(C)C1COC2(CCN(Cc3ccncc3)CC2)C1 (stereo unspecified),9.126
5,COC(=O)[C@@H](NC(=O)c1snnc1-c1ccc(OC)cc1)C(C)C,58.81
6,COc1ccc(C(=O)N2CCCC(C)C2)cc1F (stereo unspecified),-4.81
7,O=C(Nc1ccccc1OC1CCOC1)c1ccon1 (stereo unspecified),-36.9
8,Cc1nc([C@@H]2C[C@@H]3CCN(C(=O)Cc4ccsc4)C[C@H]3O2)no1,-0.3005
9,COc1ncc(-c2cc(NCCN(C)C)nc3[nH]ccc23)c(OC)n1,-22.77
10,c1cc(-c2nc3c(c(NCCc4c[nH]cn4)n2)CCNCC3)ccn1,-23.76
11,Cc1nn(C)cc1C(=O)NCc1csc(C2CC2)n1,0.3942
12,COC(=O)CCCN(C)C(c1cccnc1)c1ccc(F)cc1F (stereo unspecified),105.8
13,CC(C)O[C@@H]1CC[C@H]2[C@H]1OCCN2C(=O)c1nn(C)c2ccccc12,4.286
14,O=C(O)C(F)(F)F.c1cnc(N2CCO[C@H]3[C@H](OCC4CCOCC4)CC[C@@H]32)nc1,-2.783
15,COc1cccc(CCC(=O)Nc2c(C)nn(C)c2C)c1OC,-11.78
16,Cn1cc(Br)c(C(=O)NCCn2cc(Br)cn2)n1,8.473
17,Cc1cccc(CN2Cc3ccnn3CC(COCC3CC3)C2)n1.O=C(O)C(F)(F)F (stereo unspecified),10.51
18,O=C(O)C(F)(F)F.O=C(O)C(F)(F)F.c1coc(CN2C[C@@H]3CCCO[C@@H]3[C@H](N3CCCC3)C2)c1,-1.356
19,Cc1c(Br)cccc1C(=O)Nc1cc(C(N)=O)n(C)c1,2.948
20,CCCN1CCN(Cc2cc3cc(OCC)ccc3[nH]c2=O)CC1,16.06
21,CC(=O)Nc1cc(C2CC2)nn1-c1nc(C)c(C)c(=O)[nH]1,-29.54
22,O=C(NCc1ccccc1)NCc1nc(-c2ccncc2)n[nH]1,13.27
23,CCn1c(C)nnc1SCCn1cc(-c2nccs2)nn1,-8.266
24,Cc1nn(C)c(C)c1NC(=O)CN1CCOC(CN(C)C)C1 (stereo unspecified),13.8
25,CCc1nccn1C1CCCN(C(=O)c2c(C)nsc2NC)C1 (stereo unspecified),-1.736
26,CCCC(=O)N(CCN1CCOCC1)c1nc2c(OC)ccc(C)c2s1.Cl,-1.479

row,SMILES,Percent Effect [%]
1,CC(C)NC(=O)[C@H]1CN(Cc2ccccc2)C[C@@H]1C(=O)c1ccccc1,38.41
2,CCCn1nnnc1CN(c1ccc(N2CCOCC2)cc1)C(C)C,100.7
3,CN1C(=O)C(C)(C)COc2ccc(NS(=O)(=O)Cc3ccccc3)cc21,-4.912
4,CCCn1ncc(-c2ccnc(NC3CC(C)(C)NC(C)(C)C3)n2)c1C,-32.04
5,CNC(=O)c1cccc(CC2COCCN(Cc3ccsc3)C2)n1 (stereo unspecified),-5.574
6,O=C(NCCc1csc(-c2cccnc2)n1)c1cnn2c1CCCC2,-3.716
7,CCN1CCN(c2ccc(NC(=O)CC(C)C)c(C)c2)CC1,-22.64
8,CCN(C(=O)Cc1ccc(NCc2ncc[nH]2)cc1)c1ccccc1,52.94
9,Cc1noc(C)c1C(C)NC(=O)N1CCN(c2cccs2)CC1 (stereo unspecified),32.97
10,Cc1cnc(Nc2cccc(C3CCCN3Cc3cn(C)nc3C)n2)s1 (stereo unspecified),23.5
11,Cc1nnc(N(CCC#N)CCC#N)s1,53.32
12,O=C(c1ccccn1)N1CCC(Oc2ncccc2Cl)CC1,37.07
13,CC(Cn1cccn1)NCc1csc2c1CCCC2 (stereo unspecified),-0.7044
14,Cc1cc(C)nc(N2CCC(C(=O)O)(n3ccc(C(C)(C)C)n3)CC2)n1,67
15,Cc1noc(C)c1-c1cccc(C2CCN(S(=O)(=O)N(C)C)CC2)n1,42.71
16,Cc1cccnc1[C@H](C)Nc1nc(-c2cccnc2)nc2c1CNC2,56.46
17,O=C(NCCC1COc2ccccc2O1)c1ccc(N2CC(O)C2)nc1 (stereo unspecified),-14.99
18,CCCN(CC1CC1)C(=O)Cn1ccccc1=O,23.77
19,COCC[C@]1(O)CCN(Cc2nc(C)cs2)C[C@H]1C,-15.54
20,Cc1nc(-c2cccc(N3CCC(NC4CCOCC4)CC3)c2)cs1,35.61
21,CCOC(=O)COc1cccc(NC(=O)C2COCCO2)c1 (stereo unspecified),12.18
22,O=C(O)C(F)(F)F.O=C1CC2(CCN(Cc3ccccn3)C2)CN1c1cncnc1 (stereo unspecified),17.37
23,CCCn1nccc1C(=O)Nc1nc(C)c(C)s1,63.52
24,CCNC(=O)CS(=O)(=O)NC1CCC(C)CC1 (stereo unspecified),-36.82
25,CN(C(=O)c1ccon1)[C@@H]1CCC[C@@H](Oc2ccccc2)[C@@H]1O,-13.46
26,Cc1cc(C)nc(N2CCC(Cn3cc(C(=O)N(C)C)cn3)CC2)n1,9.732

row,SMILES,Percent Effect [%]
1,O=C1CN([C@@H]2CC[C@@H](NS(=O)(=O)c3ccc(F)cc3)[C@H]2O)CCN1,42.43
2,CCc1cc(N(C)Cc2ccncn2)n2nccc2n1,-22.97
3,COc1cccc(NC(=O)N2CC[C@@H]3CN(C)S(=O)(=O)[C@@H]3CC2)c1,-43.46
4,CCN1CCN(C(=O)NCc2cccnc2-n2cccn2)CC1,-23.25
5,COc1ccccc1CNc1ncc(-c2cc(C)no2)c(C(C)C)n1,6.538
6,Cc1ccc(N2N=C(C(=O)NCC3CC3)S(=O)(=O)c3cccnc32)cc1,11.26
7,CC(=O)N[C@H]1CN(S(=O)(=O)N(C)Cc2ccccc2)C[C@@H]1C1CC1,14.84
8,O=C(O)C(F)(F)F.O=C1N(CC2CC2)CCC12CCN(Cc1ccoc1)CC2,-1.631
9,Cc1cc(NCCCNc2cccnc2)n2nc(C)c(C)c2n1,31.25
10,CCCN(CCC)c1nc(N)nc(-c2cc(Cl)ccc2OC)n1,61.82
11,CCc1cnc(NC(=O)NC2CCN(C3CCCC3)CC2)s1,-3.242
12,CC(Cc1ccco1)NS(=O)(=O)N1CCCCCC1 (stereo unspecified),68.78
13,CN(C)Cc1cc(C2CCCCN2S(=O)(=O)c2cccc(Cl)c2)nn1C.Cl (stereo unspecified),9.135
14,O=S(=O)(Nc1cnc(N2CCOCC2)nc1)c1ccc(Cl)cc1,-17.06
15,CCCc1cc(CNC2CCN(c3cc(C(C)C)nc(C)n3)CC2)on1,-3.278
16,CC(=O)Nc1nc(C2CCN(CC(N)=O)CC2)cs1,1.083
17,O=C(Nc1cccc(C(F)(F)F)c1)N1CCN(CCn2ccnc2)CC1,98.5
18,CC(=O)N(Cc1noc(C2CC2)n1)C1CCN(CC2CCOCC2)C1 (stereo unspecified),-29.12
19,CC(c1nnc(-c2ccccc2)o1)N1CCc2cncnc2C1 (stereo unspecified),-7.255
20,CC(=O)c1ccc(Nc2nc(N)nc3c2nc(C)n3C)cc1,11.87
21,N[C@H]1CC[C@@H](n2cc(C(=O)NC3COc4ccccc43)nn2)CC1 (stereo partly specified),8.791
22,Cc1nc(-c2cc(C(=O)O)co2)cs1,58.57
23,CCOCC(=O)N1CCCn2c(nnc2Cn2cccc2)C1,-5.462
24,COc1ccc(NC(=O)C(c2ccc(OC)cc2)N2CCOCC2)cc1 (stereo unspecified),-0.3618
25,O=C(CCc1cccs1)N1CCCC1c1noc(C2CC2)n1 (stereo unspecified),-0.7961
26,CN(C)c1nc2n(c(=O)n1)CCN2C(=O)Nc1ccc(Cl)cc1,-48.51

row,SMILES,Percent Effect [%]
1,CSCCC(NC(=O)c1ccco1)C(=O)N(C)Cc1ccsc1 (stereo unspecified),-9.579
2,Cc1nn(C)c(Oc2ccccc2)c1CNC1CCCCNC1=O (stereo unspecified),-7.334
3,CO[C@H]1CCN(c2nnc(C)s2)C[C@@H]1Cc1cccc(C)c1.O=C(O)C(F)(F)F,15.98
4,COc1cccc(CN2CCCCCC2c2cccc(C)c2)c1O (stereo unspecified),84.28
5,CCCN(C(=O)c1ccncc1)c1nc2c(s1)CCc1c-2cnn1C,54
6,COC(=O)c1ccn(CC(=O)Nc2nn(CC3CC3)c3ccccc23)n1,50.91
7,Cc1cc(C)nc(Nc2nccnc2C2CCCN(C(C)C)C2)n1 (stereo unspecified),29.5
8,Cc1ccc(CN2C[C@H](OCC3CCOCC3)[C@H]3COC[C@H]32)o1.O=C(O)C(F)(F)F,-26.82
9,O=C(NCc1ccco1)[C@H]1C[C@@H]2CCN(c3ncccn3)C[C@H]2O1.O=C(O)C(F)(F)F,33.78
10,CN1CCN(Cc2cccnc2)C(=O)C12CCN(Cc1ccco1)CC2.O=C(O)C(F)(F)F.O=C(O)C(F)(F)F.O=C(O)C(F)(F)F,15.2
11,COCC(C)NC(=O)CCCn1cnc2ccccc2c1=O (stereo unspecified),7.524
12,O=C(O)C1CCCN1c1nc(-c2ccc(Cl)c(Cl)c2)cc(C(F)(F)F)n1 (stereo unspecified),67.65
13,Cn1cc(CNC(=O)Nc2ccc(S(=O)(=O)C(F)F)cc2)cn1,33.37
14,CC(C)N(C)Cc1n[nH]c2c1CCN(C(=O)c1ccc[nH]1)C2.O=C(O)C(F)(F)F,-20.42
15,O=C1CC(N2CCN(c3ccc(O)cc3)CC2)C(=O)N1Cc1cccs1 (stereo unspecified),104.3
16,O=C(CN(Cc1cccs1)c1ccc(F)cc1)NC1CCOCC1,47.86
17,CCOC1COC2(CCN(c3ccccn3)CC2)C1.O=C(O)C(F)(F)F (stereo unspecified),3.904
18,COc1cc(CNCc2ccc(C(C)O)cc2)cc2c1OCO2 (stereo unspecified),3.367
19,COc1ccccc1C1CC(=O)Nc2c1c(=O)[nH]n2C1CCCC1 (stereo unspecified),42.49
20,Cc1nc(NCCO)cc(C(C)Cn2nc(C)c(C)c2C)n1 (stereo unspecified),-14.61
21,CCS(=O)(=O)Nc1cnn(Cc2cccc(C)c2)c1,56.26
22,N#Cc1ncn(CCC(=O)Nc2cccc(Cl)c2)n1,68.3
23,N#Cc1ccc(C(=O)O)nc1/C=C/c1cccc(Cl)c1,-13.81
